The results in this text go back to ChEMBL document CHEMBL4513216, “Probing the Open Global Health Chemical Diversity Library for Multistage-Active Starting Points for Next-Generation Antimalarials” (ACS Infect Dis, 2020).

SMILES strings stand for the structures. Hit rate of the full screen: of about 69,000 compounds, about 8,600 (12%) showed an effect of 50% or more. The sample as a whole holds a higher share of strong results than the screen did.

The test deals with Plasmodium berghei. The test is described as follows: Screen against P. berghei liver stage (PbLuc), transformed with Luciferase, at 10uM. The class given is functional, HepG2. Conditions: tested at 10 uM.
For the compound `Cc1cc(CN2CC[C@H]3[C@H]2CCN3CC(=O)N(C)C)oc1C`, the INHIBITION is on record as 38.3%. Turning to `CN(C)c1ncc(CNC(=O)Nc2ccccc2C(F)(F)F)n1C`, the INHIBITION was 36.9%. In the case of `O=c1cc(CN2CCCC2)nc2n1CCCN(S(=O)(=O)C1CC1)C2`, the INHIBITION was 29.5%. Next, `Cc1cc(Br)cnc1NCCN1CCC(N(C)C)CC1`: 64%; `Cn1cc(CN2CCOC3(CCCN(C(=O)c4ccco4)C3)C2)cn1` (stereo not given): 8.47%. The same measure for `COc1cc(N2CC[C@@H]3[C@@H](CC2)OCCN3CC2CC2)ncn1`: 81%; for `CC(C)C1CCC(N2CCN(CCS(C)(=O)=O)CC2)CC1` (stereo not given): 32.9%; for `Cc1nccn1CCCN1CCCC(c2nccn2C)C1` (stereo not given): 34.2%.

Turning to `CC(C)C(NC(=O)Cn1nc2c(cc1=O)CCCC2)C(=O)O` (stereo not given), the INHIBITION is on record as -0.621%. The same measure for `COc1c(CNCc2ccccc2Cn2ccnc2)c(C)nn1C`: 24%. In the case of `CC(=O)Nn1c(C)cc(CN2CCC(c3ccncc3)CC2)c1C`, the INHIBITION is on record as 28%. The same measure for `COCCN1CCN(Cc2nccs2)[C@H]2CS(=O)(=O)C[C@H]21`: 55.7%; for `O=C(COCc1ccco1)Nc1cc(C(F)(F)F)c[nH]c1=O`: 19.6%; for `COc1ccc(C(=O)NC2CCN(c3ncccn3)CC2)cc1F`: 46.1%.

Turning to `CCN(CC1CCOC1)C(=O)c1ccccc1S(C)(=O)=O` (stereo not given), the INHIBITION is 45.7%. Regarding `Cc1nc(C)c(CC(=O)N2CCC(c3ccn4nccc4n3)CC2)s1`, the INHIBITION is on record as 4.13%.

Take `Cc1cccc(CN2CC3(CCN(C(N)=O)CC3)OCC2=O)n1`: the INHIBITION is recorded as 7.53%. The same measure for `C[C@@H]1C[C@H]2CN(C(=O)c3ccncn3)C[C@H]2O1`: -0.813%; for `O=C(c1cnccn1)N1C[C@H]2CC[C@@H](C1)N(S(=O)(=O)c1cccnc1)C2`: -6.34%; for `CC(=O)Nc1nc(C2CCN(C(C)C)CC2)cs1`: 23.4%. Next, `CCOCC(=O)NCC1CCN(Cc2ccsc2)CC1`: 60%; `CCN(Cc1ccc2c(c1)OCCO2)C(=O)c1ccc(C)[nH]c1=O`: -4.43%.

Turning to `Cc1c(CN2CCCC(C(=O)CCc3ccccc3)C2)cc(C#N)n1C` (stereo not given), the INHIBITION was 19.4%. With `CCC(CNC1CCN(C(C)=O)CC1)Oc1ccccc1Cl` (stereo not given), the INHIBITION is 42%. For `COCC(=O)NC1CC2(CCN(Cc3ccco3)CC2)c2ccccc21` (stereo not given), the INHIBITION is on record as 32.4%. Next, `COCCN(C)Cc1nc(-c2cccc(F)c2F)oc1C`: 51.9%; `O=C(NC1CCCc2c1[nH]c1ccc(F)cc21)c1n[nH]c2c1CCCC2` (stereo not given): -8.99%. Next, `COc1cc(-c2nccn2C(C)CCn2cccn2)cc2c1OCO2` (stereo not given): 51.3%; `CN1Cc2ccccc2CC2(CCN(Cc3nccn3C)CC2)C1=O`: 34.5%. The same measure for `COCCC(=O)N1CCC2(CCN(Cc3ccc(C)cc3)CC2)C1`: 4.27%.

Turning to `Cn1cc(CN2CCCC(c3nc(O)cc(-c4cccs4)n3)C2)cn1` (stereo not given), the INHIBITION is recorded as -15.1%. The same measure for `O=C(CCCn1cncn1)N1CCC2(CC1)[C@H](O)C[C@@H]2OCCO`: 54.4%. The same measure for `COc1cccc(-n2nnc(C(=O)N3CCOC(C)C3)c2C)c1` (stereo not given): 14.05%. The same measure for `CCn1nc(C)c(NC(=O)c2cc(NC(=O)C3CC3)n(C)n2)c1C`: 29.7%; for `Cc1ccc(-c2nnc(SCC(=O)O)n2-c2ccccc2)cc1`: 5.11%. Consider `CCN(Cc1ccco1)C(C)c1nc(C)no1` (stereo not given), for which the INHIBITION was found to be -97.2%. Next, `Fc1ccc(CN2CCO[C@H]3[C@H](OCC4CC4)CC[C@@H]32)cc1`: -30.8%.

In the case of `CN(C)C(=O)N1CCC2(CCCN(c3ncccn3)C2)C1` (stereo not given), the INHIBITION is recorded as 11.5%. Next, `COc1cccc(CC(=O)N2CCC3(CC2)OCCCC3O)c1OC` (stereo not given): 69.7%; `Cc1nc(C)c(C(=O)N2CCc3nnc(C4CCCN4C)n3CC2)s1` (stereo not given): -14.6%; `Cc1ccc(CC(=O)N(CC2CN(C)CCO2)c2nccs2)cn1` (stereo not given): 11.9%. Take `CC(=O)NC1CCCN(c2nc3ccccc3cc2CO)C1` (stereo not given): the INHIBITION is recorded as 66.5%. `CCS(=O)(=O)N1CCc2ccc(NC(=O)Nc3cccc(SC)c3)cc21`: the INHIBITION stood at 88.4%. Next, `CCCC(=O)NC1CCCN(c2cncc(Br)c2)C1` (stereo not given): 55.4%; `CCOCCN(C)C(=O)Nc1cccc2c1CCN(CC)C2`: 3.48%. Next, `CCc1cnc(N)nc1NCc1ccc(OC)cc1OC`: 73.8%.

Regarding `CN1CCN(c2ccc(NC(=O)c3ccccn3)c(C(F)(F)F)c2)CC1`, the INHIBITION was -78.3%. The same measure for `O=C(c1ccnc(-n2cnnc2)c1)N1CCCC2(CCNC2)C1` (stereo not given): 56.5%; for `O=C1NCCN1C1CCN(CCc2cccs2)CC1`: 29.5%; for `CCc1ccc(C2CCCCCN2C(=O)CNC(=O)NC2CC2)o1` (stereo not given): 68%. Next, `Cc1ncccc1NC(=O)[C@@H]1CC[C@@H]2[C@@H](CCN2Cc2cnn(C)c2)O1`: 0.734%; `O=C(c1cnccn1)N1CCCC2(CCN(c3ncccn3)C2)C1` (stereo not given): 9.63%. Next, `O=C([C@H]1C[C@H]2OCC[C@H]2N(Cc2ccoc2)C1)N1CCCCO1`: 88.2%; `Cc1cc(Br)oc1C(=O)N1CCN(CC(N)=O)CC1`: 20.9%.

Take `COCCn1cc(NC(=O)NCC(c2cccc(F)c2)N(C)C)cn1` (stereo not given): the INHIBITION is given as 49.7%. For the compound `Cc1ccc2c(c1)OCCCC2NCc1nnc2n1CCCCC2` (stereo not given), the INHIBITION was -14.2%. Next, `CC(=O)N1CCOC(c2c(C(=O)NC(C)(C)C)sc3ccccc23)C1` (stereo not given): -84.7%; `CCC(=O)c1ccc(OCC(=O)NCC2CCCO2)cc1` (stereo not given): 3.48%; `Cc1cc(C)cc(NC(=O)CC2CN(Cc3ccccc3)CCO2)c1` (stereo not given): -10.9%. The same measure for `CC(Cn1cnc2cn(C)nc2c1=O)Oc1cccnc1` (stereo not given): 52.6%. Consider `CN(CCn1nc2ccccn2c1=O)CC(=O)N(C)C1CCCCC1`, for which the INHIBITION is listed as -111%. Consider `CCc1nnc(C(C)N2CCCN(C(=O)OCC(C)C)CC2)o1` (stereo not given), for which the INHIBITION is 36.5%. On to `O=C(NCCNc1cnccn1)c1scnc1Cl`, for which the INHIBITION was determined as 53.3%.

For the compound `Cc1cc(C)n(CC2CN(c3ncnc4[nH]ccc34)CCO2)n1` (stereo not given), the INHIBITION was found to be -21.7%. Next, `CCOC(=O)CC1CCCCN1C(=O)c1cccc2ccnn12` (stereo not given): -22.1%; `Cc1cnn(CC(=O)N2CCC(c3ccn4nccc4n3)CC2)c1`: 32.7%. For `CCN(CC)c1ccc(NS(=O)(=O)c2cnn(C)c2)cn1`, the INHIBITION is 0.139%. The same measure for `COC(=O)c1ccc2c(-c3ccnc(N[C@@H](C)CO)n3)c[nH]c2c1`: 18.9%; for `CNC(=O)c1nc2c(s1)CCN(C(=O)c1cccc(OC)c1)CC2`: -78%. Next, `O=C(NCC1CC1)[C@H]1C[C@@H]2CCN(Cc3nccs3)C[C@@H]2O1`: 25%; `Cc1ccc(CN2CCOC3(CCN(C(=O)N4CCCC4)CC3)C2)cc1`: 15.7%. With `COc1cccc(C=CCCN2CCN(S(C)(=O)=O)CC2)c1`, the INHIBITION is reported as -104%. The same measure for `CCOC(C)c1noc(CN2CCN(Cc3cccnc3)CC2)n1` (stereo not given): 34.4%; for `Cc1nc(CN2C[C@@H]3CCCO[C@@H]3[C@H](N(C)C(C)C)C2)cs1`: 66.8%. The same measure for `NC(=O)CNC(=O)c1ccc(CNCc2ccc(Cl)cc2Cl)cc1`: 48.9%; for `CCC(=O)Nc1ccc(F)cc1OC`: 27.6%; for `COCC1Cn2nnc(-c3cnn(C)c3)c2CN1Cc1cccs1` (stereo not given): 2.58%. The same measure for `CC(C)(N)C(=O)N1CCC(c2nccnc2Oc2cccc(F)c2)CC1`: 56%; for `Cn1nc(C2CCN(C(=O)CN3CCCCC3)CC2)c2cccnc21`: 23.2%; for `CC(C)c1nc(CN2CCOC(Cn3cccn3)C2)no1` (stereo not given): -38.7%. In the case of `CCN(Cc1cscn1)CC1(C)Cc2c(N)nc(N)nc2O1` (stereo not given), the INHIBITION is given as 33.85%.

Consider `Clc1cc(CN2CCCC(Cn3cncn3)C2)c2ncccc2c1` (stereo not given), for which the INHIBITION turned out to be 76.2%. The same measure for `CN1CCN(Cc2cccc(NCc3ncc[nH]3)c2)CC1`: -13.9%.

With `CCC(Cn1ccc2[nH]c(=O)c(C#N)cc2c1=O)OC` (stereo not given), the INHIBITION is listed as 3.82%. The same measure for `CCn1cc(CN2CCCC(c3[nH]ncc3S(C)(=O)=O)C2)cn1` (stereo not given): 57.2%; for `Cc1ncsc1C(=O)NC1CCN(CCCC#N)CC1`: 33.7%. Next, `Cc1noc(C)c1-c1ccc(C2CCCN2C(=O)c2cnn(C)c2)nc1` (stereo not given): -32.2%. Next, `Cc1noc(CS(=O)(=O)C(C)C(=O)N(C)c2ccccc2)n1` (stereo not given): 50.8%. `CCCc1noc(C2CCN(C(=O)C3CCCO3)CC2)n1` (stereo not given): the INHIBITION is recorded as 13.9%.

`Cc1ccc(CN2CCC3(CCCN(S(C)(=O)=O)C3)C2)o1` (stereo not given): the INHIBITION was 24.9%. Consider `O=c1cc(N2CCCC2)cnn1CCc1cccc(F)c1`, for which the INHIBITION was 52.6%. `COc1cc(N2CCCn3cnc(COC(C)C)c3C2)ncn1`: the INHIBITION is 48.2%. Next, `CCc1nnc(CN(CC)C(=O)C2CC(=O)N(CC)C2)o1` (stereo not given): 39.1%; `O=C(Nc1ccc2c(c1)OCCO2)N1CCCN(Cc2cccs2)CC1`: -14.1%. The same measure for `CC(C)CC(C)N(C)Cc1nnc(-c2ccco2)o1` (stereo not given): -17.5%.

Regarding `O=C(CN(Cc1ccccc1)CC1CCOCC1)NC(=O)NC1CC1`, the INHIBITION turned out to be 55.1%.

As for `CCN1C[C@H]2C3(CCN(C(=O)NC(C)C)CC3)CC[C@@]2(C(=O)N(C)C)C1`, the INHIBITION is reported as 28.5%. Next, `COc1cc(CNCC2CN(C3CC3)CCO2)cc(OC)c1` (stereo not given): -18.3%; `Cc1cc(C)n(CCC(=O)N2CCCC(c3nc(C(C)C)no3)C2)n1` (stereo not given): 30.8%. Next, `CC(C)c1ccc(CNC(c2ccc(F)cn2)C(C)C)cc1` (stereo not given): 48.9%; `CS(=O)(=O)N1CCCn2nc(CNc3ncccn3)cc2C1`: 34.9%.

Turning to `Cc1nc2cc(=O)[nH]n2c(C)c1CC(=O)NCc1ccc(C#N)cc1`, the INHIBITION is on record as 41.2%. `CC(C)c1noc(CN2CCN(C(=O)c3cccc(F)c3)CC2)n1`: the INHIBITION turned out to be -31.5%.

Turning to `COCC(=O)N1CCN(CCn2cccn2)c2nc(C)ccc2C1`, the INHIBITION is given as 21.4%. Turning to `CN(C)Cc1cnc2n1CCN(C(=O)NC1CCCC1)CC2`, the INHIBITION was 43.8%.
